Assay [1] in a line: Cell Viability - Hek293 (AID 427;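 active = compounds whose dose-response curve shows a full or clear partial loss of cell viability, called from curve shape rather than a numeric limit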;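 note: potency is the fitted concentration of half-maximal effect; cells exposed to compound for 40 hours at 37 °C before reading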). As to conditions: qHTS. In short, it runs like this: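 qHTS, human embryonic kidney (adenovirus-transformed) cells; 40 hr cpd, 37 °C; CellTiter-Glo ATP luminescence. Norm: DMSO = 0, 100 uM tamoxifen = 100% inhibition. Hill-fit AC50.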
Assay [2] can be described thus: Cell Viability - SK-N-SH (AID 435; calls by dose curve; note: potency is the fitted concentration of half-maximal effect). As to conditions: SK-N-SH neuroblastoma cell viability qHTS. An outline of the steps:
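SK-N-SH neuroblastoma cells (1500/well) treated 40 h at 37 °C in complete medium; viability read as cellular ATP by CellTiter-Glo luminescence. Normalized to DMSO and 100 uM tamoxifen; AC50 from Hill fits of qHTS concentration-response.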
Background: In qHTS, concentration-response curves come from the screen itself.

Assay [3] in a line: Cell Viability - N2a (AID 540).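 For activity change, negative = cytotoxicity: plate controls were DMSO alone for no effect and tamoxifen control for full effect.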 Note: nearly all actives have a fitted effect of over 45% in size. Note: potency is the fitted concentration of half-maximal effect. The settings on record: N2a mouse neuroblastoma cell viability; activity change, negative = cytotoxicity: at 92.2 µM (top of the series). In short, it runs like this:
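N2a mouse neuroblastoma, 1500 cells/well, 5 hr settle; compound 40 hr, 37 °C; CellTiter-Glo 20 min RT; luminescence; Hill-fit AC50.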

Assay [4] is described as follows: Cell Viability - H-4-II-E (AID 543).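 Note: cells exposed to compound for 40 hours; nearly all actives have a fitted effect of over 35% in size.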 Note: potency is the fitted concentration of half-maximal effect. As to conditions: H-4-II-E rat hepatoma viability; series mostly up to 92.2 µM. An outline of the steps: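 qHTS, rat hepatoma H-4-II-E, 1500 cells/well; 40 hr compound exposure, 37 °C; CellTiter-Glo ATP luminescence after 20 min RT; AC50 by standard Hill fit.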
Assay [5] can be described thus: MultiTox-Fluor Cytotoxicity Assay - LYMP1-001 - Live Cells (AID 947).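 Note: 0% = DMSO only and full inhibition = tetraoctylammonium bromide control.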 As to conditions: LYMP1-001 lymphoblastoid cells, live-cell protease fluorescence viability; series mostly up to 92.2 µM.
Assay [6] can be described thus: Cell Viability - LYMP2-005 (AID 967). Note: potency is the fitted concentration of half-maximal effect. As to conditions: LYMP2-005 lymphoblastoid cell viability; series mostly up to 92.2 µM. In short, it runs like this: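 Human lymphoblastoid LYMP2-005 cells, 2,500 per well in complete medium, rested 5 h at 37C then compound-treated 24 h at 37C. Intracellular ATP read by CellTiter-Glo luminescence after 30 min at room temperature; AC50 from Hill-equation fits of concentration-response data.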

Assay [7] in a line: Cell Viability - LYMP2-009 (AID 968). Note: nearly all actives have a fitted effect of over 55% in size. Note: potency is the fitted concentration of half-maximal effect. The settings on record: LYMP2-009 lymphoblastoid cell viability; series mostly up to 92.2 µM.
Assay [8] in a line: Cell Viability - LYMP2-015 (AID 971). Note: nearly all actives have a fitted effect of over 55% in size. Note: potency is the fitted concentration of half-maximal effect. As to conditions: LYMP2-015 lymphoblastoid cell viability; series mostly up to 92.2 µM. An outline of the steps: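 qHTS cytotoxicity: 2500 cells/well, 5 hr 37 C, compound 24 hr 37 C, CellTiter-Glo 30 min RT, luminescence. Loss of ATP = toxicity; AC50 via standard Hill fit.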
Assay [9] is described as follows: Cell Viability - LYMP2-019 (AID 973).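 For activity change, negative = cytotoxicity: 0% = DMSO alone and full effect = 92 µM tetraoctylammonium bromide.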 Note: nearly all actives have a fitted effect of over 55% in size. Note: potency is the fitted concentration of half-maximal effect. The settings on record: LYMP2-019 lymphoblastoid cell line viability; series mostly up to 92.2 µM. An outline of the steps: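 qHTS, 1536-well; 2500 cells/well; 5 hr pre-incubation, 24 hr compound exposure, 37 C; CellTiter-Glo added, 30 min RT; luminescence read; AC50 via standard Hill equation.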
Assay [10] can be described thus: Cell Viability - LYMP2-021 (AID 974). For activity change, negative = cytotoxicity: % is set by controls: 0 for no effect and ±100 for the full control effect.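 Note: compound exposure lasts 24 hours at 37 °C; nearly all actives have a fitted effect of over 55% in size.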 Note: potency is the fitted concentration of half-maximal effect. The settings on record: LYMP2-021 lymphoblastoid cells viability; series mostly up to 92.2 µM. An outline of the steps:
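ATP luminescence (CellTiter-Glo, 30 min RT) after 24 h compound exposure at 37 C; 2500 human lymphoblastoid cells/well, 5 h settle beforehand. Cytotoxicity = concentration-dependent ATP drop, AC50 by Hill fit.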

Assay [11] in a line: Cell Viability - LYMP2-010 (AID 981). Note: potency is the fitted concentration of half-maximal effect. As to conditions: LYMP2-010 lymphoblastoid cell viability, qHTS; series mostly up to 92.2 µM. In short, it runs like this: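 qHTS cytotoxicity, 1536-well: 2500 cells/well, 5 hr settle, 24 hr compound at 37 C, CellTiter-Glo 30 min RT, luminescence read. Decrease in ATP = toxicity; AC50 via standard Hill equation. Positive control tetraoctylammonium bromide.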

Assay [12] in a line: Cell Viability - LYMP2-012 (AID 982).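 For activity change, negative = cytotoxicity: 0% = DMSO only and full loss = 92 µM tetraoctylammonium bromide.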 Note: potency is the fitted concentration of half-maximal effect. As to conditions: LYMP2-012 lymphoblastoid cell viability qHTS; series mostly up to 92.2 µM.
Assay [13] can be described thus: qHTS assay for small molecule disruptors of the mitochondrial membrane potential - 5 hr assay (AID 651755; calls by dose curve; note: nearly all actives have a fitted effect of over 40% in size; note: potency is the fitted concentration of half-maximal effect). The settings on record: JC-1-type ratio dye; series mostly up to 92.2 µM. An outline of the steps: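 Seed HepG2 overnight, add compound, incubate 5 hr at 37C and 5% CO2, stain 30 min with Mito-MPS, then measure monomer (490/535 nm) and aggregate (540/590 nm) fluorescence.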

Assay [14] in a line: qHTS assay for small molecule agonists of the antioxidant response element (ARE) signaling pathway measured by Nrf2-dependant transcriptional activity (AID 720636; active = well fitted curve in the direction sought with a large enough effect in the repeat runs; an effect the other way counts as inactive or inconclusive; note: potency is the fitted concentration of half-maximal effect). The settings on record: ARE-luc HepG2, Nrf2 luciferase reporter, 16 h; series mostly up to 92.4 µM. In short, it runs like this: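 Quantitative HTS format in HepG2 cells stably expressing an ARE-luciferase reporter; 16 hr compound treatment at 37 C, luciferase signal detected with ONE-Glo.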

Assay [15] can be described thus: Cell Viability - SH-SY5Y (AID 544).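 For viability change, negative = cytotoxic: 0% = DMSO alone and -100% = 100 µM tamoxifen.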 Note: potency is the fitted concentration of half-maximal effect. The settings on record: SH-SY5Y neuroblastoma cell viability; viability change, negative = cytotoxic: at 92.2 µM (top of the series). An outline of the steps:
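SH-SY5Y, 1500 cells/well, 5 hr pre-incubation 37 °C; cpd 40 hr 37 °C; CellTiter-Glo 20 min RT; luminescence (ATP) read. qHTS concentration-response, Hill fit → AC50. Tamoxifen, doxorubicin as positive controls.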

The nature of assay [16]: Cell Viability - LYMP2-001 (AID 921). Note: nearly all actives have a fitted effect of over 70% in size. Note: potency is the fitted concentration of half-maximal effect. The settings on record: LYMP2-001 lymphoblastoid cell viability; series mostly up to 92.2 µM. An outline of the steps: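 Human lymphoblastoid LYMP2-001 cells, 2500 per well, in complete medium, treated 24 h at 37 C. Viability from cellular ATP by CellTiter-Glo luminescence; AC50 from Hill-equation fits of qHTS concentration-response.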

The nature of assay [17]: Cell Viability - LYMP2-002 (AID 977).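 Note: plate controls were DMSO only for no effect and 92 µM tetraoctylammonium bromide for full effect.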 As to conditions: LYMP2-002 lymphoblastoid cell viability, qHTS; series mostly up to 92.2 µM. An outline of the steps: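 In this qHTS viability screen, 2500 human lymphoblastoid cells per well receive compound for 24 hr at 37 C, and luciferase-based ATP luminescence gives the viability signal. Tetraoctylammonium bromide serves as positive control.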

Assay [18] is described as follows: qHTS assay for small molecule agonists of retinoid X receptor alpha signaling (AID 588544). The settings on record: HEK293T RXRa-UAS-bla, beta-lactamase reporter, 18 h; 530 nm emission.
Assay [19] can be described thus: qHTS assay for small molecule antagonists of retinoid X receptor alpha signaling (AID 588546; active = well fitted inhibition curve with a large enough effect in the signal ratio, with a control signal flat, not every such curve was filed as active; the % refers to the signal ratio; note: potency is the fitted concentration of half-maximal effect;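 for max response: cells stimulated with 9-cis-retinoic acid as agonist; % is set by controls: 0 for no effect and ±100 for the full control effect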). As to conditions: HEK293T RXRa-UAS-bla, beta-lactamase ratio, antagonist mode; measured here: W530 green channel, cytotoxicity proxy. In short, it runs like this: (§1)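 Beta-lactamase reporter inhibition, read as CCF4 fluorescence ratio (ex 405, em 460/530 nm) after 2 h at RT. HEK293T UAS-bla cells, 2500/well, were stimulated with 9-cis-RA at 500 or 100 nM final alongside test compound for 18 h at 37 C.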

Assay [20] deals with Retinoic acid receptor RXR-alpha (Homo sapiens) (UniProt P19793). The description is as above. The settings on record: HEK293T RXRa-UAS-bla, beta-lactamase ratio, antagonist mode. An outline of the steps:
as §1

Drawing on PubChem BioAssay (NCATS), this text covers Potency, activity change, negative = cytotoxicity and max response for eight compounds.

Inconclusive results are not listed. Active and inactive are the calls of the source. Unless noted, calls come from the whole dose curve; as a rule, active = well fitted curve in the direction sought with a large enough effect; inconclusive = small, poorly fitted or top-dose-only effect, or another doubt; inactive = no such curve, though single readings can be large; an effect the other way counts as inactive or inconclusive.

Chain of Retinoic acid receptor RXR-alpha (Homo sapiens) (P19793 whole entry, looked up): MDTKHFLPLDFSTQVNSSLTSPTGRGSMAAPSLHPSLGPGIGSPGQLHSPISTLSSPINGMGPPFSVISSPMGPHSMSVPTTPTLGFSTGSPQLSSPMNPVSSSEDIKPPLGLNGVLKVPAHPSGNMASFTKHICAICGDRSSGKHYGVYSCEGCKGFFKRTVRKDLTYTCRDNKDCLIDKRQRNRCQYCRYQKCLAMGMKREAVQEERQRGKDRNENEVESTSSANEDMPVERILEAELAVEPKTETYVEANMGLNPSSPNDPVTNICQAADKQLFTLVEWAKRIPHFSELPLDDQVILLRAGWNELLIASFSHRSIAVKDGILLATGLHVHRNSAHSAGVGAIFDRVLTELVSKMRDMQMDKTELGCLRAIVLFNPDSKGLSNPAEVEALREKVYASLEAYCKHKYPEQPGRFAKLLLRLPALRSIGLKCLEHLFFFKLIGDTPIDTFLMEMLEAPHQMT

On to `CC/C=C/C/C=C/C/C=C/CCCCCCCC(=O)OCC`, for which the Potency is > 92 µM (inactive) in assay [1]; > 92 µM (inactive) in assay [2]; 31.6 µM (active) in assay [6]; 39.8 µM (active) in assay [7]; 39.8 µM (active) in [8]; 39.8 µM (active) in [9]. Moreover, the Potency was 50.1 µM (active) in assay [10], 25.1 µM (active) in assay [11], 39.8 µM (active) in assay [12] and 66.8 µM (active) in assay [14]. Moreover, the activity change, negative = cytotoxicity in assay [3] was -12.6% (inactive). In addition, the Potency result in [4], in assay [5] and in [13] was “inactive” throughout.
Take `C=CC(=O)CC`: the Potency in assay [1] and in [2] was > 92 µM (inactive) each time. For the same compound, the activity change, negative = cytotoxicity in assay [3] was 4.36% (inactive). The Potency entry in [4], in [15], in assay [16], in [5], in assay [6] and in assay [7] was “inactive” throughout. The Potency entry in assay [8], in assay [9], in [10], in [17], in [11] and in [12] was “inactive” in each case. The Potency entry in [13] and in assay [14] was “inactive” in each case. Also, the max response in assay [18] was -11.5%; in assay [19], 8.25%; in assay [20] it was 10.2% (inactive).
For the compound `O=C(O)/C=C/c1ccc(/C=C/C(=O)O)cc1`, the Potency in assay [1] and in assay [2] was > 92 µM (inactive) in each case. For the same compound, in [3], the activity change, negative = cytotoxicity was -20.9% (inactive). Further, the Potency result in assay [4], in assay [15], in assay [16], in [5], in assay [6] and in assay [7] was “inactive” in each case. The Potency entry in assay [8], in assay [9], in assay [10], in assay [17], in [11] and in assay [12] was “inactive” throughout. Besides, the Potency result in assay [13] and in [14] was “inactive” each time. The max response was 9.62% in assay [18], -0.222% in [19] and 14.1% (inactive) in assay [20].
Consider `C=CC(C)(O)CCCC(C)CCCC(C)CCCC(C)C` (stereo not drawn), for which the Potency in assay [1] and in assay [2] was > 92 µM (inactive) in each case. Also, in [3], the activity change, negative = cytotoxicity was -17.1% (inactive). Moreover, the Potency result in [4], in assay [15], in assay [16], in [5], in assay [7] and in assay [8] was “inactive” each time. Also, the Potency entry in assay [9], in assay [10], in assay [11], in [12] and in [14] was “inactive” each time. Also, the results for the max response in assay [18], in [19] and in assay [20] were -17.1%, -10.2% and 7.39% (inactive), respectively.
For `CC1=C(/C=C/C(C)=C/C=C/C(C)=C/C=O)C(C)(C)CCC1`, the Potency in assay [1] was 53.9 µM (active); in assay [2], 42.3 µM (active); in [3], 31.6 µM (active); in assay [4], 25.1 µM (active); in assay [15] it was 25.1 µM (active); in assay [16], 39.8 µM (active). The Potency in [6] was 39.8 µM (active); in [7], 39.8 µM (active); in [8] it was 39.8 µM (active); in assay [9] it was 50.1 µM (active); in assay [10], 50.1 µM (active); in assay [11] it was 31.6 µM (active). Further, the Potency in assay [12] was 50.1 µM (active). The results for the max response in assay [19] and in [20] were -0.803% and -29.6% (inactive), respectively. In addition, in assay [13], the Potency entry is “inactive”.
With `C[C@@H]1CC2(OC(O)[C@]3(C)O[C@H]23)O[C@H]2C[C@@]3(C)[C@@H]4CC[C@H]5C(C)(C)C(O[C@@H]6OC[C@@H](O)[C@H](O)[C@H]6O)CC[C@@]56C[C@@]46CC[C@]3(C)[C@@H]12` (stereo partly drawn), the Potency in [2] is > 92 µM (inactive); in [12], 50.1 µM (active). In addition, the activity change, negative = cytotoxicity in [3] is -12.9% (inactive). The Potency result in [5], in assay [6], in [7], in assay [8], in assay [10] and in [17] was “inactive” in each case. The Potency entry in assay [14] is “inactive”.
With `Cc1c2ccccc2c(C)c2c1ccc1ccccc12`, the activity change, negative = cytotoxicity in [3] was -25% (inactive). The Potency result in [4], in assay [5], in [6], in [7], in [9] and in assay [10] was “inactive” in each case. The Potency result in [17], in assay [12] and in assay [14] was “inactive” each time. Moreover, the Potency was 7.94 µM (active) in assay [15], 8.91 µM (active) in [20] and 33.5 µM (active) in [13]. Further, the max response in assay [19] is -10.9%.
Take `CC(=O)Nc1cccc(C)c1`: the Potency in assay [1] was > 92 µM (inactive). Moreover, in assay [3], the activity change, negative = cytotoxicity is -6.73% (inactive). Further, the Potency result in assay [4], in [16], in assay [5], in [7], in assay [8] and in assay [9] was “inactive” throughout. For the same compound, the Potency entry in [10], in [17], in [11], in [12], in assay [13] and in [14] was “inactive” in each case. The results for the max response in [18], in assay [19] and in assay [20] were -8.8%, 1.11% and 1.56% (inactive), respectively.
